Screens (PubChem BioAssay)
BAZ2B inh – inhibitors of human BAZ2B bromodomain; Potency, µM (doses to about 114 µM), actives largely listed as inhibitors; Q9UIF8; 360,000 compounds, 4.4% hits; AlphaScreen BAZ2B-H3K14Ac peptide displacement; further: nearly all actives have a fitted effect of over 60% in size
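Complex of BAZ2B and biotin-H3K14Ac (50 nM apiece) forms over 30 min at RT, then faces library compounds up to 110 uM for another 30 min; AlphaScreen beads added, 20 min dark incubation, luminescence read.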
L3MBTL1 inh – L3MBTL1 (human) inhibition | Potency, µM (highest dose often 57.1 µM), actives largely listed as inhibitors | 230,000 compounds, 0.66% hits | Q9Y468 | AlphaScreen L3MBTL1–H3K9me1 peptide binding | AID 485360; further: nearly all actives have a fitted effect of over 60% in size
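AlphaScreen proximity signal between nickel-chelate acceptor and streptavidin donor beads (final 10 ug/mL) reports binding of 50 nM L3MBTL1 to 75 nM biotin-H3 K9me1 peptide; complex incubated with compounds 30 min at room temperature; cefsulodin titration as control.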
G9a block – inhibitors of human histone lysine methyltransferase G9a; Q96KQ7; G9a H3K9 monomethylation, AlphaScreen, 2 h; Potency, µM (doses to about 102 µM), usual class: inhibitors; 350,000 compounds, 8.8% hits; AID 504332; further: nearly all actives have a fitted effect of over 75% in size
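AlphaScreen read-out: biotin-H3K9 peptide (500 nM) methylation by 20 nM enzyme with 20 uM SAM, 2 h at room temperature after 15 min compound preincubation; anti-monomethyl H3K9 antibody plus donor/acceptor beads, 10 min dark.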
HP1b chromo inh – HP1-beta chromodomain-methylated histone interaction inhibition; P83916; AlphaScreen HP1-beta / biotin-H3K9me3 peptide binding; Potency, µM (doses to about 114 µM), most hits filed as inhibitors; 390,000 compounds, 0.56% hits; AID 540317; further: nearly all actives have a fitted effect of over 70% in size
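AlphaScreen: HP1-beta (50 nM) preformed 30 min with biotin-H3(1-18)K9me3 peptide (50 nM) in PBS pH 7.4, 0.01% Tween-20. Compound added for 30 min at RT, then streptavidin donor/nickel chelate acceptor beads (10 ug/mL) for 30 min.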
Sfp PPTase inh – Sfp phosphopantetheinyl transferase inhibition; AID 1490; Potency, µM, actives largely listed as inhibitors; Biochemical Sfp PPTase activity, qHTS; 310,000 compounds, 3.5% hits; Q9F4F7;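 further: the enzyme is Sfp with the accession as filed and its product quenches rhodamine fluorescence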
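Compounds were incubated with enzyme (final 15 nM) for 15 min at room temperature before substrate addition started the reaction. Fluorescence at 525 nm excitation, 598 nm emission was recorded immediately and after 30 minutes.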
JMJD2A Tudor inh – inhibitors of human JMJD2A Tudor domain; Potency, µM (titrated, usually from 114 µM), usual class: inhibitors; AID 504339; 390,000 compounds, 4.4% hits; AlphaScreen JMJD2A-Tudor / H3K4me3 peptide binding; O75164; further: nearly all actives have a fitted effect of over 50% in size
Hits are given with their value; . = inactive; ? = inconclusive; / = no result given; [ ] = another dose, or the depositor's remark. Compounds with a hit are over-represented: about 12% of the library has one in this group of screens. The call rests on the fitted dose curve; in most records, active means well fitted curve in the direction sought with a large enough effect; inconclusive means small, poorly fitted or top-dose-only effect, or another doubt; inactive means no such curve, though single readings can be large; an effect the other way counts as inactive or inconclusive.

SMILES	BAZ2B inh	L3MBTL1 inh	G9a block	HP1b chromo inh	Sfp PPTase inh	JMJD2A Tudor inh
Cc1cccc(N2CCN(C(=O)C3CCN(C(=O)c4cc5sccc5n4C)CC3)CC2C)c1 (stereo not given)	35.5µM	/	.	.	/	?
O=C(/C=C/c1ccco1)Nc1ccc(-c2nc3ccccc3[nH]2)cc1	?	.	39.8µM	.	.	.
O=c1[nH]c2ccccc2c(O)c1SCCO	50µM	.	/	.	79µM	22µM
Cc1cc2cc(CNC(=O)CCC(=O)O)ccc2n1C	?	.	18µM	.	.	.
Cc1cc(N2CCCCC2)nc2ccc(NC(=O)/C=C/c3ccc(OC(C)C)cc3)cc12	.	/	.	.	/	.
CCOC(CNC(=O)C1CCN(S(=O)(=O)c2ccc3nc4c(c(C(=O)O)c3c2)CCCCC4)CC1)OCC	.	/	.	.	.	.
c1ccc(-c2nn[nH]n2)nc1	5.62µM	/	/	.	56.2µM	7.08µM
N#Cc1nc(-c2cccc3ccccc23)oc1NCC#CCOC(=O)c1cccs1	.	.	.[12.7 µM]	/	/	/
CN(Cc1n[nH]c(=S)n1C)S(=O)(=O)c1ccccc1	.	.	/	.	.	5.6µM
CC(C)c1ccc(NC(=O)Cn2c(=O)n(CC3CCC(C(=O)NCCc4ccccc4)CC3)c(=O)c3ccccc32)cc1 (stereo not given)	.	/	.	.	/	.
N#C/C(=C\c1cccs1)C(=O)Nc1nccs1	50µM	.	.[12.7 µM]	.	.	20µM
Cc1cc[n+](-c2[nH]c(=O)sc2/C=N/N=C(\[O-])CCn2c3ccccc3c3ccccc32)cc1	?	?	.	.	.	?
COc1ccc(O[C@H]2C=C[C@@H](c3ccccc3)O[C@@H]2COC(=O)CC/C(C)=N/O[C@@H](C)CN2CCCCc3nc(C)c(C)cc32)cc1	.	.	35µM	/	.	/
CCOc1ccc(NCC(=O)Nc2ccc(Cl)cc2C)cc1	?	.	8.91µM	.	.	?
COc1ccc(N2C(=O)CC(NC3CCCCNC3=O)C2=O)cc1 (stereo not given)	.	.	11.2µM	.	.	.
CCOC(=O)CSc1nnc(NC(=O)c2cccc([N+](=O)[O-])c2C)s1	.	.	25.1µM	.	.	.
CCOC(=O)CSc1nc(C(C)C)nc2ccccc12	.	.	.[12.7 µM]	.	.	.
COc1ccc(OCC(=O)NNC(=O)c2cccnc2)cc1	?	.	.[2.33 µM]	.	.	.
Cc1ccc(C2=C/C(=C/c3cccnc3)C(=O)O2)c(C)c1	.	.	?	.	50.1µM	.
CC(=O)OC[C@@H]1O[C@@H](O/N=C2/C[C@@H](O)[C@@H](O)[C@@H]3[C@@H]4C(=O)N(C[C@@H]5CCCO5)C(=O)[C@H]4CC[C@H]23)[C@H](OC(C)=O)[C@H](OC(C)=O)[C@@H]1OC(C)=O	/	/	/	/	.	/
O=C(CSc1nnc(-c2ccncc2)n1Cc1ccco1)Nc1ccccc1F	.	.	.	.	.	.
CC(Sc1cccc[n+]1[O-])C(=O)Nc1cc(Cl)c(Cl)cc1Cl (stereo not given)	/	.	/	.	/	.
COC(=O)c1cccc(NC(=S)Nc2cc(Cl)ccc2OC)c1	.	.	/	?	20µM	.
CNC(=S)N(Cc1ccc(OC)cc1)C1CC(=O)N(c2ccc(OC)cc2)C1=O (stereo not given)	.	.	.	?	.	.
COc1cc(-c2nnc3sc(Cc4ccccc4)nn23)cc(OC)c1OC	.	.	35.5µM	?	.	?
SMILES	BAZ2B inh	L3MBTL1 inh	G9a block	HP1b chromo inh	Sfp PPTase inh	JMJD2A Tudor inh
C=C(C)[C@@H]1CC=C(CO)CC1	/	/	/	.	/	.
CCOc1ccc(CCNC(=O)CN2C(=O)NC3(CCCCC3)C2=O)cc1OCC	.	.	.	.	/	.
CC1CN(C(=O)Nc2ccc(C(=O)NCc3cccc(F)c3)cc2)c2ccccc2S1 (stereo not given)	.	/	.	.	/	.
COc1cc(/C=N/Nc2snc(SC)c2C#N)ccc1O	.	.	?	.	.	.
CCCCCn1c(=O)[nH]c2cc(C(=O)NCc3ccccc3)ccc2c1=O	.	/	.	.	/	.
C#CCOCCOCCOCCNc1nc(N2CCN(C(=O)[C@H](CO)n3cc([C@@H](N)C(C)C)nn3)CC2)nc(N2CCN(C(=O)[C@H](CO)n3cc([C@@H](N)C(C)C)nn3)CC2)n1	/	/	/	.	/	79.4µM
